Where a structure was tested more than once in an assay, its records may differ in their call. The source made the active and inactive calls. Rule for the calls: active = hit-call score of the fitted dose curve at least 0.9, where 1 is the maximum; inactive = score below 0.9.

Read-out in this assay: Epidermal growth factor receptor (EGFR), EGFR (gene 1956)
Put plainly: BSK_hDFCGF_EGFR: BioMAP Diversity Plus: hDFCGF Assay for Epidermal growth factor receptor (EGFR) Biomarker Activity (AID 2283057). The conditions noted are these: primary human foreskin fibroblasts; actives raise or lower the signal. The protocol:
BSK_hDFCGF is a cell-based, multiplexed-readout assay that uses foreskin fibroblast, a human skin primary cell, with measurements taken at 24 hours after chemical dosing in a 96-well plate.BSK_hDFCGF_EGFR is an assay component measured in the BSK_hDFCGF assay. It measures EGFR antibody related to regulation of gene expression using ELISA technology.Data from the assay component BSK_hDFCGF_EGFR was analyzed into 1 assay endpoint. This assay endpoint, BSK_hDFCGF_EGFR, was analyzed with bidirectional fitting relative to DMSO as the negative control and baseline of activity. Using a type of binding reporter, gain or loss-of-signal activity can be used to understand changes in the signaling as they relate to the gene EGFR. Furthermore, this assay endpoint can be referred to as a primary readout, because this assay has produced multiple assay endpoints where this one serves a signaling function. To generalize the intended target to other relatable targets, this assay endpoint is annotated to the kinase intended target family, where the subfamily is receptor tyrosine kinase.
The levels of cell surface (or secreted, indicated by the prefix "s") biomarker endpoints were measured by ELISA. Overt cytotoxicity to cells in confluent adherent cultures (all systems other than the BT system) was assessed by measuring total protein levels using sulforhodamine B (SRB) staining in parallel cultures at the time of biomarker measurements, indicated as SRB endpoints. For proliferation assays for adherent cell types, individual cell types are cultured at sub-confluence and relative cell numbers quantified by SRB staining at time points optimized for each system (48 h: 3C and CASM3C systems; 72 h: BT and HDF3CGF systems; 96 h: SAg system). SRB was performed by staining cells with 0.1% SRB after fixation with 10% TCA and reading wells at 560 nm.Viability and proliferation of PBMC (T cells) was quantified by Alamar Blue reduction for the SAg and BT systems. For PBMC viability (referred to as PBMC Cytotoxicity within the assay endpoint names), cells were plated (75,000/well in a 96-well plate) and then chemical samples added for 1 h before addition of activators, SEB and TSST-1 (20 ng/mL final concentration each). Cells were incubated for 90 h. Then, Alamar Blue (20 uL/well) (Invitrogen, Cat DAL1100) was added for 6 h, and the plates were read with a fluorescence microplate reader at 546/580 nm (excitation/emission). For PBMC proliferation, cells were plated and activated as above but incubated for only 16 h prior to addition of Alamar Blue. Plates were read after 6 h.
For the molecule `C/C=C\C/C=C/CCCCCCCCOC(C)=O`, the outcome was inactive.
The same measure, in the same setting: with `CCCCC(CC)COCC1CO1` (configuration not stated) the entry was “inactive”.
Regarding `C#CC1(O)CC[C@H]2[C@@H]3CCC4=CCCC[C@@H]4[C@H]3CC[C@@]21C` (some centres not stated), the AC50 (in general, the concentration giving half of the maximal activity seen) is 20 µM (active).
Consider `CC1OC1C1CCC2(C)OC2C1` (configuration not stated), for which the result was inactive.
As to `CCCCCCCCc1ccc(Nc2ccc(CCCCCCCC)cc2)cc1`, the result was inactive.
On to `c1ccc(-c2ccccn2)nc1`, for which the result was inactive.
As to `CC(C)(c1cc(Br)c(OCCO)c(Br)c1)c1cc(Br)c(OCCO)c(Br)c1`, the outcome was inactive.
Still for that read-out and setting: with `CN1C(=O)N(C)C(O)C1O` (configuration not stated) the entry was “inactive”.
On to `C=C[Si](OC(C)=O)(OC(C)=O)OC(C)=O`, for which the outcome was inactive.
In the case of `COc1ccc2nc(N)sc2c1`, the result was inactive.
Same read-out and setting: with `CCO[Si](C)(OCC)OCC` the entry was “inactive”; with `CC(C)C(=O)C(C)C`, “inactive”; with `C=CC=CC=CCCCCC`, “inactive”.
With `CCCCCCCCCCCCCCCC[N+](C)(C)CC`, the result was inactive.
Still for that read-out and setting: under `O=C(c1ccc(O)cc1)c1ccc(O)cc1O` stands “inactive”; under `N#[N+]c1ccc2c(S(=O)(=O)[O-])cccc2c1O`, “inactive”; under `c1ccc2c(c1)ccc1cc3c(ccc4ccccc43)cc12`, “inactive”.
The same measure, in the same setting: with `O=Nc1ccc(O)cc1` the entry was “inactive”; with `O=C1CCCN1CCO`, “inactive”.
For the molecule `Nc1ccc(N)c(Cl)c1`, the AC50 was 21.4 µM (active) and the result was inactive.
For `C=CCOCC(O)CCl` (configuration not stated), the outcome was inactive.
Same read-out and setting: under `CO[Si](OC)(OC)c1ccccc1` stands “inactive”; under `O=C(Nc1ccccc1SSc1ccccc1NC(=O)c1ccccc1)c1ccccc1`, “inactive”.
For `CCCCC/C=C\C/C=C\CCCCCCCC(=O)OC`, the outcome was inactive.
Still for that read-out and setting: under `CCOc1nc(F)cc2nc(S(=O)(=O)Nc3c(Cl)cccc3C(=O)OC)nn12` stands “inactive”; under `c1ccc2c(c1)ccc1ncccc12`, “inactive”; under `CCCCNc1ccc(NCCCC)c2c1C(=O)c1ccccc1C2=O`, “inactive”.
On the same count and under the same terms, under `COCc1c(C(C)C)nc(C(C)C)c(/C=C/[C@@H](O)C[C@@H](O)CC(=O)O)c1-c1ccc(F)cc1` stands “inactive”; under `O=c1c2ccccc2oc2ccccc12`, “inactive”; under `O=C(Cl)c1cc(C(=O)Cl)cc(C(=O)Cl)c1`, “inactive”.
The same measure, in the same setting: under `CCCCC(CC)COC(=O)c1ccccc1O` (configuration not stated) stands “inactive”; under `CCO[Si](CCCN=C=O)(OCC)OCC`, “inactive”; under `C=CC(=O)OCC(Br)CBr` (configuration not stated), “inactive”.
Regarding `S=C(NC1CCCCC1)NC1CCCCC1`, the outcome was inactive.
Still for that read-out and setting: with `C=CCOc1c(Br)cc(Br)cc1Br` the entry was “inactive”.
On to `CCOC(=O)c1ccccc1C(=C1C=C(Br)C(=O)C(Br)=C1)c1cc(Br)c(O)c(Br)c1`, for which the outcome was inactive.

The record behind these values is PubChem BioAssay (EPA / NIEHS).
